The values below come from PubChem BioAssay (NCATS).

Values without a mark were called inactive. Inconclusive results are not listed. For some assays here: Entries with a potency or affinity are not part of this list. The source made the active and inactive calls. Unless noted, the rule behind the calls is not given here.

The conditions of assay [1]: Ebola virus entry assay, green fluorescence channel.
The conditions of assay [2]: Ebola virus entry assay, blue channel fluorescence.
The conditions of assay [3]: Ebola virus entry assay, ratio channel.
For assay [4] the following is noted: Ebola virus entry assay, green channel fluorescence.
For assay [5] the following is noted: Ebola virus entry assay, reporter ratio channel; Channel type: primary.
For assay [6] the following is noted: Ebola virus entry assay, blue channel (ratio component).
The nature of assay [7]: qHTS assay for measurement of the activity of small molecule inhibitors on Zika virus induced Caspase-3 activity in human iPSC derived neural progenitor cells (hNPCs) (AID 1224857; active = well fitted curve in the direction sought with a large enough effect; an effect the other way counts as inactive or inconclusive; note: nearly all actives have a fitted effect of over 65% in size; note: potency is the fitted concentration of half-maximal effect). The settings on record: hNPCs ZIKV-induced caspase-3/7, Caspase-Glo luminescence, 6 h; series mostly up to 45.7 µM. The gist of the method:
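Quantitative HTS format: human iPSC neural progenitors, 1 h compound pretreatment, ZIKV 2 FFU/cell for 6 h at 37 C. Percent inhibition derived from luminescent caspase-3/7 signal between uninfected and infected controls.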
(In general: In qHTS, concentration-response curves come from the screen itself.)

Assay [8] in a line: qHTS assay for measurement of the activity of small molecule inhibitors on Zika virus induced Caspase-3 activity in human astrocytoma cells (AID 1224859; active = well fitted curve in the direction sought with a large enough effect; an effect the other way counts as inactive or inconclusive;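 note: plate controls were ZIKV-infected untreated cells for no effect and uninfected cells for full effect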). Conditions: SNB-19 ZIKV-induced caspase-3/7, luminescence, 6 h; series mostly up to 45.7 µM. Summed up:
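Readout is luminescence from Caspase-Glo 3/7 added after a 6 h ZIKV infection (2 FFU/cell) of compound-pretreated (1 h) SNB-19 cells; data expressed as % inhibition versus uninfected and infected wells.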

A short description of assay [9]: qHTS assay to identify small molecule inhibitors of chordoma cells - UCH-1 (AID 1259355; active = well fitted curve in the direction sought with a large enough effect; an effect the other way counts as inactive or inconclusive; note: % is set by controls: 0 for no effect and ±100 for the full control effect; nearly all actives have a fitted effect of over 55% in size). The settings on record: UCH-1 chordoma viability, CellTiter-Glo, 48 h, combination; series mostly up to 46.1 µM. Summed up:
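Seed 800 cells per well; incubate overnight at 37 C, 5% CO2. Add test compounds (15 concentrations), then the auranofin–topoisomerase-agent combination. Incubate 48hr, add CellTiter-Glo, wait 30min, read luminescence.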

Assay [10] is described as follows: qHTS assay to identify small molecule inhibitors of chordoma cells - UCH-2 (AID 1259356; active = well fitted curve in the direction sought with a large enough effect; an effect the other way counts as inactive or inconclusive; note: % is set by controls: 0 for no effect and ±100 for the full control effect). Conditions: UCH-2 chordoma viability, CellTiter-Glo ATP luminescence, 48 h; series mostly up to 46.1 µM.
Throughout, for efficacy: 0% is about no effect.

Consider `O=C(O)CCCCCCNC1c2ccccc2CCc2ccccc21`, for which the efficacy in [1] is 26.2%. Moreover, the result in assay [2], in assay [3], in assay [4], in [5], in assay [6] and in assay [8] was inactive. Further, in [7], the Potency entry was “inactive”.
For `C[C@]12CC[C@H]3[C@@H](CC=C4C[C@@H](O)CC[C@@]43C)[C@@H]1CC[C@@H]2O`, in assay [1], the efficacy was -35.9%. The outcome in assay [2], in assay [3], in assay [4], in assay [5], in assay [6] and in assay [8] was inactive. The Potency result in assay [7], in [9] and in [10] was “inactive” in each case.
With `c1cc2c(c(N3CCNCC3)c1)OCCO2`, the efficacy in assay [1] is 11.5%. The result in assay [2], in assay [3], in assay [4], in assay [5], in assay [6] and in [8] was inactive. The Potency entry in [7], in [9] and in [10] was “inactive” in each case.
`COc1cc(CC#N)cc(OC)c1OC`: the efficacy in [1] is -13.1%. The outcome in [2], in assay [3], in assay [4], in assay [5], in [6] and in [8] was inactive. In [7], the Potency result was “inactive”.
For `CCCCC1C(=O)NC(=O)N(C2CCCCC2)C1=O` (configuration not stated), the efficacy in [1] is 18.4%. In addition, the call in assay [2], in assay [3], in [4], in assay [5], in assay [6] and in [8] was inactive. Moreover, the Potency result in assay [7] is “inactive”.
For the compound `Oc1c(Br)cc(Br)cc1Br`, the efficacy in assay [1] was -9.36%. The call in assay [2], in [3], in assay [4], in assay [5], in assay [6] and in assay [8] was inactive. Also, the Potency entry in assay [7], in assay [9] and in [10] was “inactive” each time.
Consider `CCOC(=O)C(c1c(O)c2ccccc2oc1=O)c1c(O)c2ccccc2oc1=O`, for which, in [1], the efficacy is 18.5%. In addition, the result in assay [2], in assay [3], in assay [4], in assay [5], in assay [6] and in assay [8] was inactive. In addition, the Potency result in assay [7] was “inactive”.
As for `CC1Sc2c(C(=O)O)c(=O)c3cc(F)c(N4CCNCC4)cc3n21` (configuration not stated), the efficacy in assay [1] was 10.3%. Besides, the outcome in assay [2], in assay [3], in assay [4], in [5], in [6] and in assay [8] was inactive. Moreover, the Potency result in assay [7] is “inactive”.
`CCC1(c2ccccc2)CCC(=O)NC1=O` (configuration not stated): the efficacy in assay [1] is 11%. The result in assay [2], in [3], in [4], in assay [5], in assay [6] and in assay [8] was inactive. Also, the Potency result in [7], in assay [9] and in assay [10] was “inactive” throughout.
`CCCOC(=O)Cc1ccc(OCC(=O)N(CC)CC)c(OC)c1`: the efficacy in assay [1] is -14.5%. For the same compound, the compound was called inactive in assay [2], in assay [3], in assay [4], in [5], in assay [6] and in [8]. Besides, the Potency result in assay [7] is “inactive”.
Regarding `C[C@H]1C(=O)O[C@@H]2CCN3CC=C(COC(=O)[C@](C)(O)[C@]1(C)O)[C@H]23`, the efficacy in assay [1] is 7.51%. Further, the call in [2], in assay [3], in [4], in assay [5], in assay [6] and in assay [8] was inactive. For the same compound, the Potency entry in assay [7], in [9] and in [10] was “inactive” each time.
`CCNc1nc(Cl)nc(NCC)n1`: the efficacy in [1] was 16.6%. Moreover, the outcome in [2], in [3], in assay [4], in assay [5], in [6] and in assay [8] was inactive. Further, the Potency result in assay [7], in assay [9] and in assay [10] was “inactive” each time.
Regarding `CC1=C2[C@H]3OC(=O)[C@@H](C)[C@@H]3CC[C@@]2(C)C=CC1=O`, the efficacy in assay [1] was 18.3%. Further, the compound was called inactive in [2], in [3], in [4], in assay [5], in [6] and in assay [8]. Besides, the Potency entry in assay [7], in [9] and in [10] was “inactive” throughout.
Turning to `CNC(C)Cc1ccccc1OC` (configuration not stated), the efficacy in [1] is -13.2%. In addition, the call in assay [2], in [3], in assay [4], in [5], in [6] and in assay [8] was inactive. Also, in [7], the Potency result is “inactive”.
As for `CC(C)=C[C@@H]1[C@@H](C(=O)OCc2coc(Cc3ccccc3)c2)C1(C)C`, the efficacy in assay [1] is 20%. Moreover, the outcome in assay [2], in assay [3], in assay [4], in assay [5], in [6] and in assay [8] was inactive. Moreover, the Potency entry in [7], in assay [9] and in [10] was “inactive” throughout.
Consider `CN1C[C@@H](NS(=O)(=O)N(C)C)C[C@@H]2c3cccc4c3c(cn4C)C[C@H]21`, for which the efficacy in [1] is 31.9%. The compound was called inactive in assay [2], in [3], in assay [4], in assay [6] and in assay [8]. In addition, the concentration at half-maximal activity (AC50) in [5] was 39.8 µM (active). Moreover, the Potency result in assay [7], in assay [9] and in assay [10] was “inactive” each time.
In the case of `CCOC(=O)c1ncn2c1CN(C)C(=O)c1c(I)cccc1-2`, the efficacy in assay [1] is 19.2%. Further, the compound was classed as inactive in assay [2], in assay [3], in assay [4], in assay [5], in assay [6] and in assay [8]. Further, the Potency entry in [7] is “inactive”.
For the compound `CN(C)CCc1c[nH]c2ccc(O)cc12`, the efficacy in assay [1] was -13.8%. The compound was classed as inactive in assay [2], in [3], in assay [4], in assay [5], in assay [6] and in assay [8]. In assay [7], the Potency result is “inactive”.
Turning to `CC(C)[N+](C)(CCC(C(N)=O)(c1ccccc1)c1ccccc1)C(C)C`, in assay [1], the efficacy was 13.5%. Moreover, the compound was classed as inactive in [2], in assay [3], in assay [4], in [5], in [6] and in [8]. In addition, the Potency in assay [7] is 31.6 µM (active). Besides, the Potency entry in [9] and in [10] was “inactive” in each case.
Take `CNC(=O)Oc1cccc2ccccc12`: the efficacy in assay [1] is 18.8%. The call in assay [2], in [3], in assay [4], in [5], in assay [6] and in assay [8] was inactive. Moreover, the Potency entry in [7], in [9] and in assay [10] was “inactive” throughout.

What is called AC50 is the midpoint of the concentration-response curve, whichever way the signal moves.
